Our source for the outcome and activity change, negative = cytotoxicity values is PubChem BioAssay (Tox21).

Records with an inconclusive call do not appear. A number with no mark means an inactive call. The source made the active and inactive calls. Calls come from the whole dose curve; as a rule, active = well fitted cell-killing curve with a large enough effect in the repeat runs; inconclusive = weak or mixed curves, or effect the other way; inactive = flat fitted curve, though single readings scatter. Non-standard residues stand in square brackets, D forms with d. Residues, ends and D or L forms follow the SMILES beside them. *: point of attachment. Sta = CC(C)C[C@H](N)[C@@H](O)CC(=O)O; Isovaleryl = CC(C)CC(=O)*
% is set by controls: 0 for no effect and ±100 for the full control effect.
Note: top concentration of the series differs between compounds; nearly all actives have a fitted effect of over 50% in size.

The nature of the first assay: qHTS RealTime-Glo MT Cell Viability Assay in HEK293 cells - 24 hour (AID 1224886). The conditions noted are these: RealTime-Glo luminescence; series mostly up to 76.8 µM. In a few lines:
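Reads taken at 0, 8, 16, 24, 32 and 40 h from the same wells. HEK293 cells (600/well) carried RealTime-Glo reagents from seeding, with compound added after a 5 h settle at 37 C.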
Background: In qHTS, concentration-response curves come from the screen itself.
Consider `Cc1ccc2ccccc2n1`, for which the compound was classed as inactive. With `CC/C=C\CCOC(=O)c1ccccc1`, the call was inactive. In the case of `C=CCON/C(CCC)=C1\C(=O)CC(C)(C)C(C(=O)OC)=C1O`, the result was inactive.

As for `C[C@@H]1CCC[C@H](C)N1CCCC(O)(c1ccccc1)c1ccccn1` (some centres undefined), the call was inactive.

For `CC(C)(C)C(=O)CCc1ccc(Cl)cc1`, the outcome was inactive. For the compound `CCCCCCCC(=O)N(C)C`, the compound was classed as inactive. Same read-out and setting: the same measure for `COc1ccc(Cl)cc1C`: “inactive”; for `Cc1ccc(OC(=O)CC(C)C)cc1`: “inactive”; for `CCCCN1C(=O)c2ccccc2C1=O`: “inactive”. For `CCCC(=O)C(CC)Sc1ccoc1C` (centres undefined), the compound was called inactive. For the compound `CC1(C)CC(N)CC(C)(C)N1`, the call was inactive. In the case of `CN(C)CCCN(C)C`, the activity change, negative = cytotoxicity was 3.07% [at 6.97 µM]. As for `N[C@H]1C(O)O[C@H](CO)[C@@H](O)[C@@H]1O` (some centres undefined), the call was inactive. In the case of `Cc1ccc(S(=O)(=O)NC(=O)NN2CC3CCCC3C2)cc1` (centres undefined), the outcome was inactive. As to `CCCCC(O)/C=C(C)/C=C/C=C/C(=O)N1CCCC1=O` (centres undefined), the outcome was inactive. Consider `Cc1cccc(N)n1`, for which the result was inactive. Regarding `O=C(O)Cc1ccccc1Oc1ccc(Cl)cc1Cl`, the call was inactive. On the same count and under the same terms, the same measure for `C[n+]1ccccc1/C=N/O`: “inactive”. `COc1cnc(NS(=O)(=O)c2ccc(N)cc2)nc1`: the compound was called inactive. As for `CC(=O)O[C@@H]1CC2C3CCc4cc(OC(=O)c5ccccc5)ccc4C3CCC2(C)[C@H]1OC(C)=O` (some centres undefined), the result was inactive. Turning to `CC(C)CC(=O)N[C@H](C(=O)N[C@H](C(=O)N[C@@H](CC(C)C)[C@@H](O)CC(=O)N[C@@H](C)C(=O)N[C@@H](CC(C)C)[C@@H](O)CC(=O)O)C(C)C)C(C)C` (Isovaleryl-VV[Sta]A[Sta]-OH), the result was inactive. The same measure, in the same setting: under `Cc1cc(=O)oc2cc(O[C@@H]3SC[C@@H](O)[C@H](O)[C@H]3O)ccc12` stands “inactive”; under `CC(C)(Sc1cc(C(C)(C)C)c(O)c(C(C)(C)C)c1)Sc1cc(C(C)(C)C)c(O)c(C(C)(C)C)c1`, “inactive”; under `CC(C)(C)C(=O)NCCCC(=O)O`, “inactive”. Still for that read-out and setting: under `Cc1nc2ccc(Cl)cc2[nH]1` stands “inactive”; under `O=C(O)CCC(=O)Nc1ccc(S(=O)(=O)Nc2nccs2)cc1`, “inactive”; under `COC(=O)c1ccc(NC(C)=O)cc1OC`, “inactive”. As for `CCO[Si](CC(C)C)(OCC)OCC`, the result was inactive.

Regarding `CCC(C)SSC(C)CC` (centres undefined), the result was inactive.

The nature of a further assay: qHTS RealTime-Glo MT Cell Viability Assay in HEK293 cells - 8 hour (AID 1224887). The conditions noted are these: RealTime-Glo luminescence; series mostly up to 76.8 µM. In a few lines:
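Measured as luminescence from the same continuously cultured HEK293 wells at successive time points (0, 8, 16, 24, 32, 40 h) after compound addition. Reagent present from seeding; dosing at 5 h; incubation 37 C.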
Take `CCCC(=O)OC`: the call was inactive. Consider `Cc1ccc2ccccc2n1`, for which the outcome was inactive. Take `C=CCON/C(CCC)=C1\C(=O)CC(C)(C)C(C(=O)OC)=C1O`: the compound was classed as inactive. For the compound `CC(C)(C)c1ccc(N)cc1`, the outcome was inactive.

`CC/C=C\CCCCCCCCCCOC(C)=O`: the result was inactive. Consider `C[C@@H]1CCC[C@H](C)N1CCCC(O)(c1ccccc1)c1ccccn1` (some centres undefined), for which the call was inactive. In the case of `c1cc2ccc3ccc4ccc5cccc6c(c1)c2c3c4c56`, the activity change, negative = cytotoxicity was -6.75% [at 2.72 µM].

`CC(C)(C)C(=O)CCc1ccc(Cl)cc1`: the outcome was inactive. In the case of `CCCCCCCC(=O)N(C)C`, the compound was called inactive. Consider `COc1ccc(Cl)cc1C`, for which the compound was classed as inactive. `Cc1ccc(OC(=O)CC(C)C)cc1`: the compound was called inactive. Still for that read-out and setting: under `CCCCN1C(=O)c2ccccc2C1=O` stands “inactive”. The same measure, in the same setting: under `CCCC(=O)C(CC)Sc1ccoc1C` (centres undefined) stands “inactive”.

With `CC1(C)CC(N)CC(C)(C)N1`, the compound was called inactive. On to `CN(C)CCCN(C)C`, for which the activity change, negative = cytotoxicity is -0.912% [at 6.97 µM]. For `N[C@H]1C(O)O[C@H](CO)[C@@H](O)[C@@H]1O` (some centres undefined), the compound was classed as inactive. `Cc1ccc(S(=O)(=O)NC(=O)NN2CC3CCCC3C2)cc1` (centres undefined): the result was inactive.

`CCCCC(O)/C=C(C)/C=C/C=C/C(=O)N1CCCC1=O` (centres undefined): the compound was called inactive. With `CCN(CC)CC`, the compound was called inactive. On the same count and under the same terms, under `Cc1cccc(N)n1` stands “inactive”; under `O=C(O)Cc1ccccc1Oc1ccc(Cl)cc1Cl`, “inactive”; under `C[n+]1ccccc1/C=N/O`, “inactive”. Regarding `COc1cnc(NS(=O)(=O)c2ccc(N)cc2)nc1`, the call was inactive.

For the compound `COc1ccccc1N1CCN(CC(O)COc2cc(OC)c(OC)c(OC)c2)CC1` (centres undefined), the call was inactive. Consider `CCCCCCCCOCCC#N`, for which the call was inactive.

For `C/C=C/C(=O)CCCC`, the compound was called inactive.

With `CC(=O)O[C@@H]1CC2C3CCc4cc(OC(=O)c5ccccc5)ccc4C3CCC2(C)[C@H]1OC(C)=O` (some centres undefined), the compound was classed as inactive. As to `CC(C)CC(=O)N[C@H](C(=O)N[C@H](C(=O)N[C@@H](CC(C)C)[C@@H](O)CC(=O)N[C@@H](C)C(=O)N[C@@H](CC(C)C)[C@@H](O)CC(=O)O)C(C)C)C(C)C` (Isovaleryl-VV[Sta]A[Sta]-OH), the result was inactive. `Cc1cc(=O)oc2cc(O[C@@H]3SC[C@@H](O)[C@H](O)[C@H]3O)ccc12`: the compound was called inactive. For `CC(C)(Sc1cc(C(C)(C)C)c(O)c(C(C)(C)C)c1)Sc1cc(C(C)(C)C)c(O)c(C(C)(C)C)c1`, the compound was called inactive.
